Hits are enriched below; roughly 4.9% of the tested compounds scored in any of these assays.
OTUD3 inh = inhibitors of human OTUD3 deubiquitinase; Q5T2D3; purified OTUD3, Ub-rhodamine fluorescence, 2 h; inhibition, % at 25 µM; 0.7% of 47,000 active
USP10 block = human USP10 deubiquitinase inhibition | Q14694 | purified USP10, Ub-rhodamine fluorescence, 60 min | inhibition, % at 20 µM | 1.1% of 47,000 active | AID 1645856
Target sequence (Q14694 whole entry, looked up): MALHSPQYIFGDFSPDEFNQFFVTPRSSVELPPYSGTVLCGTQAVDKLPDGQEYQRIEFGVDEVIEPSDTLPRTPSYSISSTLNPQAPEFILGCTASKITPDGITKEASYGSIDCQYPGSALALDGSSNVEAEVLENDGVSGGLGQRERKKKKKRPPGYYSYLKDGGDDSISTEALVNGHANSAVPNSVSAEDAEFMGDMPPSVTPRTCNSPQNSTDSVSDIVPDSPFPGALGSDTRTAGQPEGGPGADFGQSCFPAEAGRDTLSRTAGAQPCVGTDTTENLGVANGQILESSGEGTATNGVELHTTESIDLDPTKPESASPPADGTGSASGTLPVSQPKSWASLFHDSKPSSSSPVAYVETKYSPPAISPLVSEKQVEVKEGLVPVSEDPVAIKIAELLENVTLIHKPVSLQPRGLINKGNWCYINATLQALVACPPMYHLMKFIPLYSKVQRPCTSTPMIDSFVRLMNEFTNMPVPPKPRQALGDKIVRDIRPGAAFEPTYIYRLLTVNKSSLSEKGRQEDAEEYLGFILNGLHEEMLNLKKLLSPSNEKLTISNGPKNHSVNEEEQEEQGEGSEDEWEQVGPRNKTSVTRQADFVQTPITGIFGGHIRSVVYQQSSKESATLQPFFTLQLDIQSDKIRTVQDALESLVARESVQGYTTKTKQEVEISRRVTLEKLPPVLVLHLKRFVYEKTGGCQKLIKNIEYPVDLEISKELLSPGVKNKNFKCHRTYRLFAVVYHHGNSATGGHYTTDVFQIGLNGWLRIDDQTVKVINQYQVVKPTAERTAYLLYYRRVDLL
UCHL1 inh = inhibitors of human UCHL1 deubiquitinase | P09936 | 0.2% of 47,000 active | inhibition, % at 20 µM | purified UCHL1, Ub-rhodamine cleavage fluorescence
USP7 block = blocks human USP7 ubiquitin-rhodamine cleavage | 0.3% of 47,000 active | purified USP7, Ub-rhodamine cleavage fluorescence | inhibition, % at 20 µM | AID 1645854
USP8 block = blocks human USP8 ubiquitin-rhodamine cleavage. purified USP8, Ub-rhodamine cleavage fluorescence, 30 min. inhibition, % at 20 µM. P40818. 4.2% of 47,000 active
Numbers without * were called inactive. Cut-off read from the data, not from the text of the source: active = inhibition above about 30%; inactive = the rest.

For O=C(Cc1nnc(NC(=O)Nc2cc(F)ccc2F)s1)NCc1ccccc1 the results were OTUD3 inh 21, USP10 block 13, UCHL1 inh -4, USP7 block 3 and USP8 block 12.
For Cc1cc(C)nc(SCc2cc(=O)c(OC(=O)c3ccc(F)c(F)c3)co2)n1 the results were OTUD3 inh 13, USP10 block 1, UCHL1 inh 3, USP7 block -35 and USP8 block 34*.
Screening O=C(Cn1c(=O)[nH]c2c(-c3ccccc3)c[nH]c2c1=O)N1CCCCCC1 returned OTUD3 inh -44, USP10 block 1, UCHL1 inh -5, USP7 block 9 and USP8 block 46*.
Screening COc1ccc(N2CCN(C(=O)CCC(=O)N3CCCn4nc(C)cc43)CC2)cc1 returned OTUD3 inh 5, USP10 block -2, UCHL1 inh 0, USP7 block 3 and USP8 block -29.
For Cc1occc1-c1cc2nc3c(c(=O)n2[nH]1)CN(Cc1ccnn1C)CC3 the results were OTUD3 inh -18, USP10 block -3, UCHL1 inh -7, USP7 block -3 and USP8 block -11.
`COc1ccc(Nc2nc(C(=O)NCc3ccccc3)cc3occc23)cc1` gave OTUD3 inh 12, USP10 block 15, UCHL1 inh 4, USP7 block -3 and USP8 block 55*.
Screening CCn1c(=O)n(CC(=O)O)c(=O)c2cnc(-c3ccccc3)nc21 returned OTUD3 inh 2, USP10 block -3, UCHL1 inh 1, USP7 block 3 and USP8 block -4.
`Cc1cc(O)cc2cc3c(c(O)c12)C(=O)CCC3O` (stereo not drawn) gave OTUD3 inh -6, USP10 block -5, UCHL1 inh -22, USP7 block -49 and USP8 block -140.
For O=C(NCc1ccccc1)c1cc2occc2c(Nc2ccc(F)cc2)n1 the results were OTUD3 inh -9, USP10 block 18, UCHL1 inh 1, USP7 block 2 and USP8 block -11.
For Nc1nc(OCc2ccccc2)c2[nH]c(/C=C/c3cccs3)nc2n1 the results were OTUD3 inh 25, USP10 block 15, UCHL1 inh 4, USP7 block 5 and USP8 block 72*.
For O=C(Cn1cnc(-c2noc(-c3ccccc3)n2)c1)Nc1ccccc1 the results were OTUD3 inh -2, USP10 block 42*, UCHL1 inh 29, USP7 block 18 and USP8 block 90*.
For COc1cc(C2=NO[C@]3(C(=O)Nc4ccccc43)[C@H]2C(=O)c2ccc(C)cc2)ccc1OCC#N the results were OTUD3 inh 9, USP10 block 9, UCHL1 inh 11, USP7 block 3 and USP8 block 17.
`CC1=C(c2ccc(F)cc2)S(=O)(=O)N=C1N1CCCN(C(=O)C2CCCC2)CC1` gave OTUD3 inh -3, USP10 block 0, UCHL1 inh 0, USP7 block -1 and USP8 block 0.
Screening COc1nc2c(c(-c3ccco3)c1C#N)Cc1cc(NC(C)=O)ccc1-2 returned OTUD3 inh -2, USP10 block -2, UCHL1 inh -1, USP7 block -52 and USP8 block 66*.
`CCc1ccc(NC(=O)CSc2nc3nccnc3c(=O)n2Cc2ccc(F)cc2)cc1` gave OTUD3 inh 0, USP10 block 21, UCHL1 inh 4, USP7 block 7 and USP8 block 44*.
Screening O=S1(=O)CCN(Cc2ccccc2)c2c(F)nc(N3CCCCC3)c(F)c21 returned OTUD3 inh -4, USP10 block -1, UCHL1 inh 6, USP7 block -7 and USP8 block 87*.
For O=C(NCc1ccccc1F)c1nc2n(n1)-c1ccccc1S(=O)(=O)N2 the results were OTUD3 inh 0, USP10 block 12, UCHL1 inh 1, USP7 block 3 and USP8 block 0.
Screening COc1ccc(C2CC(=O)N(Cc3ccccc3F)c3ccccc3S2(=O)=O)cc1OC (stereo not drawn) returned OTUD3 inh -2, USP10 block 10, UCHL1 inh 2, USP7 block -25 and USP8 block 33*.
Screening COc1ccccc1CNC(=O)C1CN(S(C)(=O)=O)c2cc(C)ccc2O1 (stereo not drawn) returned OTUD3 inh 0, USP10 block 0, UCHL1 inh -3, USP7 block 0 and USP8 block -4.
For CC(Sc1n[nH]c2nc3ccccc3n12)C(=O)Nc1ccc2c(c1)OCCO2 (stereo not drawn) the results were OTUD3 inh 34*, USP10 block -4, UCHL1 inh 0, USP7 block 4 and USP8 block -5.
`O=C(Oc1ccccc1)C1CCN(S(=O)(=O)c2ccc3c(c2)OCCCO3)CC1` gave OTUD3 inh 19, USP10 block 3, UCHL1 inh 4, USP7 block 5 and USP8 block 16.

Screening results: PubChem BioAssay, Buhrlage Lab, Dana-Farber Cancer Institute and Novartis Institutes for BioMedical Research (Cambridge, Mass)
